Results published in PubChem BioAssay AID1878 (Sanford-Burnham Center for Chemical Genomics, 2009).
Screen size: about 1,000 compounds; about 200 (20%) were called active. Rule as the data show it: active = inhibition above about 55%; inactive = the rest. These entries were drawn from the full list. Entries with a potency or affinity are not part of this list.

target: Dual specificity protein phosphatase 3 (Homo sapiens) (UniProt P51452); assay: VHR1 phosphatase inhibitors, biochemical (AID 1878); conditions: recombinant VHR phosphatase, fluorogenic substrate; at 13.3 µM; active compounds read high
Sequence (P51452 whole entry, looked up): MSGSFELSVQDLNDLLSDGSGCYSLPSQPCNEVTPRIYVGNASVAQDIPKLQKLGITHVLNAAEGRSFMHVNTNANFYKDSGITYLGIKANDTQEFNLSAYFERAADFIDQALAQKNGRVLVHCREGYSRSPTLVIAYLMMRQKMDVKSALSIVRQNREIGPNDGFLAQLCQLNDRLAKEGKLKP

SMILES | inhibition
Cc1cc(Br)c(S(=O)(=O)NCc2cccnc2)cc1C | 5.2% (inactive)
Cc1ccc(N=Nc2cc(C)ccc2O)c(C)c1 | 0.1% (inactive)
Cc1ccc2oc(Nc3nc(-c4ccccc4)cc(=O)[nH]3)nc2c1 | 61.1% (active)
COc1cc(/C=C2/C(=O)N(c3cccc(Br)c3)N=C2C)cc(OC)c1O | 6.8% (inactive)
COc1ccc(NC2CCCN(C(=O)c3oc(C)cc3C)C2)cc1OC (stereo not drawn) | 1.1% (inactive)
O=C1CCCN1CCCNC(=S)Nc1ccc(F)cc1 | 48.6% (inactive)
C/C(=N\N1CCN(c2ccccc2)CC1)c1ccc(O)cc1 | -1.9% (inactive)
CCCCNC(=O)CCc1c(C)nc2c(c(C)nn2-c2ccccc2)c1C | -6.7% (inactive)
CCC1CCCCN1CCCNC(=O)c1ccc2c(c1)NC(=O)CN2C (stereo not drawn) | -26.5% (inactive)
Cc1ccc(C)c(N(CC(=O)NC2CCCC2)C(=O)CNC(=O)c2cccs2)c1 | -6.9% (inactive)
O=C(Nc1ccc(C(=O)N2CCN(c3ccc(F)cc3)CC2)cc1)C1=CSCCO1 | 4.8% (inactive)
O=C(NC(=S)Nc1ccccn1)c1ccc(-c2ccccc2)cc1 | 0.9% (inactive)
CCC(C(=O)NCCCN1CCN(C)CC1)n1nc(C)n2c(cc3occc32)c1=O (stereo not drawn) | -10.7% (inactive)
CCOc1ccc(C(=O)N2CCC3(CC2)NCCc2[nH]cnc23)cc1OCC | -1.8% (inactive)
N#Cc1ccc(OS(=O)(=O)c2ccc(-c3ccon3)s2)cc1 | 1.6% (inactive)
COc1ccc(Cl)cc1-n1c(=S)sc2c(=O)n(-c3ccc(F)cc3)c(SCC(=O)O)nc21 | -3.3% (inactive)
CCc1nn(CC(=O)N2CCN(c3cc(C)ccc3C)CC2)c(=O)c2cc3occc3n12 | 4.7% (inactive)
CC(=O)N/C(=N\c1nc(C)cc(C)n1)Nc1ccc(Cl)cc1Cl | -6.7% (inactive)
O=C(Nc1ccc(Cl)c(Cl)c1)Nc1ccccn1 | 3.2% (inactive)
CC(C)[C@H](NC(=O)C1CCN(S(=O)(=O)c2ccccc2)CC1)C(=O)NCc1ccccc1 | 12.2% (inactive)

SMILES | inhibition
COCCNC(=O)CN1N=C(c2ccc(C)cc2)CCC1=O | 6.3% (inactive)
O=C(Nc1cccc(-n2cnnn2)c1)c1ccc(Cl)cc1Cl | 3.8% (inactive)
COc1ccc(N2CCN(c3ncnc4scc(-c5ccccc5)c34)CC2)cc1 | 16.6% (inactive)
COc1cc(CN2CCC(n3nccc3NC(=O)C3CCOC3)CC2)ccc1F (stereo not drawn) | -5.3% (inactive)
CCOC(=O)c1c(C)n(CCOc2ccccc2)c2ccc(O)cc12 | 14.4% (inactive)
Cc1ccc(CNCc2ccco2)cc1 | -2.3% (inactive)
Cc1ccc(C(C(=O)NC2CCCC2)N(Cc2ccc(F)cc2)C(=O)c2snc(C(N)=O)c2N)o1 (stereo not drawn) | 10.6% (inactive)
CCOC(=O)C1(CCc2ccccc2)CCN(CC(O)CO)CC1 (stereo not drawn) | -10.8% (inactive)
CC(C)(C)OC(=O)NCC1CCN(S(=O)(=O)Cc2ccccc2)CC1 | -7.1% (inactive)
Cc1ccc(C)c(NC(=O)C(c2ccccc2)N2CCOCC2)c1 (stereo not drawn) | 6.5% (inactive)
N=C1/C(=C\c2ccc(-c3ccc(C(=O)O)cc3)o2)C(=O)N=C2SC=C(c3ccccc3)N12 | 97.1% (active)
COc1ccc(OC)c2c(C)cc(C)nc12 | -3.6% (inactive)
CC(C)c1ccc(NS(=O)(=O)c2cccc3cccnc23)cc1 | -1% (inactive)
CCCCCCN1CC(=O)N2Cc3[nH]c4ccccc4c3C[C@H]2C1=O | 11.5% (inactive)
CCOc1ccc(C(=O)N2CCC3(CC2)NCCc2[nH]cnc23)cc1 | -8.9% (inactive)
CCOc1cc(/C=C(\C#N)C(=O)Nc2cccc(C(=O)O)c2)ccc1OCc1ccccc1Cl | 94.8% (active)
CC1CCN(CCc2nc3cc(NC(=O)C(C)C)ccc3n2C)CC1 | 9.3% (inactive)
COc1cccc(CNc2cc(C)ccn2)c1O | -6.7% (inactive)
Cc1nn(CC(=O)NCCCN2CC(C)CC(C)C2)c(=O)c2cccn12 (stereo not drawn) | -10.3% (inactive)
CC(C)=C(NC(=O)c1ccccc1)C(=O)NCCc1nc2ccccc2[nH]1 | 26.9% (inactive)

SMILES | inhibition
CCOc1cc(/C=C(/C#N)C(=O)Nc2ccc(OC)cc2)ccc1OCc1ccc(C(=O)O)cc1 | 90.9% (active)
C=CCN(C(=O)CNC(=O)c1cccs1)C(C(=O)NC(C)(C)C)c1ccccc1 (stereo not drawn) | -6% (inactive)
COc1ccc(C2CC(=O)C(C=NCCO)=C(O)C2)cc1 (stereo not drawn) | -0.8% (inactive)
COC(=O)C1(C)NC(c2ccc(Cl)cc2)C2C(=O)N(c3ccccc3)C(=O)C21 (stereo not drawn) | -6.5% (inactive)
CCCCN(Cc1ccco1)C(=O)C1CCCN(c2ncnc3c2nc2n3CCCCC2)C1 (stereo not drawn) | -4.3% (inactive)
O=C(NC1CCCCC1)c1cc(-c2ccccc2Cl)on1 | 3.4% (inactive)
Cc1ccc(/C=C2/Sc3ccc(C(=O)NCc4ccccn4)cc3NC2=O)cc1 | 93.9% (active)
COc1ccccc1-c1csc(-n2ncc(C#N)c2N)n1 | 73.9% (active)
O=C(N/N=C/c1cc(Br)cc([N+](=O)[O-])c1O)c1ccc(NC(=O)c2ccc(F)cc2)cc1 | 95.6% (active)
CCOc1cc(/C=C(\C#N)C(=O)Nc2ccccc2C(=O)O)ccc1OC(=O)c1ccc(C)cc1 | 87.8% (active)
O=c1[nH]c2ccc(NS(=O)(=O)c3ccc(F)c(Cl)c3)cc2[nH]1 | -7.2% (inactive)
CCC1CCCCN1CCCNS(=O)(=O)c1ccc2c(c1)oc(=O)n2C (stereo not drawn) | -1.5% (inactive)
COc1cccc(NC(=O)CN(C)S(=O)(=O)c2ccc3[nH]c(=O)oc3c2)c1 | 9% (inactive)
O=C(N=C1SC2CS(=O)(=O)CC2N1c1ccc(F)cc1F)C1CC1 (stereo not drawn) | -8.3% (inactive)
O=C1CCCN1CCCNC(=S)Nc1ccc(F)c(Cl)c1 | 58.6% (active)
S=c1nc(NCc2cccc(Cl)c2)c2ccccc2[nH]1 | 6.3% (inactive)
O=[N+]([O-])c1cccc(S(=O)(=O)N2CCN(c3ccccn3)CC2)c1 | -9.5% (inactive)
COc1ccc(OCC(=O)Nc2nc3c(s2)CCCC3)cc1 | 1.9% (inactive)
